Laboratory results: PubChem BioAssay (NCATS)
Results filed as inconclusive are left out. Values without a mark were called inactive. Calls of active or inactive are those of the source. The call rests on the fitted dose curve; in most records, active means well fitted inhibition curve with a large enough effect; inconclusive means small, poorly fitted or top-dose-only effect; inactive means flat fitted curve, though single readings scatter.

These compounds were tested against Lysine-specific demethylase 5B (Homo sapiens) (UniProt Q9UGL1) (assay: Optimization screen for KDM5B Histone Demethylases FDH coupled qHTS against the LOPAC library (AID 1347166; further: 0% is about no effect)). Conditions: KDM5B demethylation, FDH-coupled NADH fluorescence (FDH is formaldehyde dehydrogenase); series mostly up to 57.5 µM; activity, negative = inhibition: at the top concentration.
Sequence of Lysine-specific demethylase 5B (Homo sapiens) (Q9UGL1 whole entry, looked up): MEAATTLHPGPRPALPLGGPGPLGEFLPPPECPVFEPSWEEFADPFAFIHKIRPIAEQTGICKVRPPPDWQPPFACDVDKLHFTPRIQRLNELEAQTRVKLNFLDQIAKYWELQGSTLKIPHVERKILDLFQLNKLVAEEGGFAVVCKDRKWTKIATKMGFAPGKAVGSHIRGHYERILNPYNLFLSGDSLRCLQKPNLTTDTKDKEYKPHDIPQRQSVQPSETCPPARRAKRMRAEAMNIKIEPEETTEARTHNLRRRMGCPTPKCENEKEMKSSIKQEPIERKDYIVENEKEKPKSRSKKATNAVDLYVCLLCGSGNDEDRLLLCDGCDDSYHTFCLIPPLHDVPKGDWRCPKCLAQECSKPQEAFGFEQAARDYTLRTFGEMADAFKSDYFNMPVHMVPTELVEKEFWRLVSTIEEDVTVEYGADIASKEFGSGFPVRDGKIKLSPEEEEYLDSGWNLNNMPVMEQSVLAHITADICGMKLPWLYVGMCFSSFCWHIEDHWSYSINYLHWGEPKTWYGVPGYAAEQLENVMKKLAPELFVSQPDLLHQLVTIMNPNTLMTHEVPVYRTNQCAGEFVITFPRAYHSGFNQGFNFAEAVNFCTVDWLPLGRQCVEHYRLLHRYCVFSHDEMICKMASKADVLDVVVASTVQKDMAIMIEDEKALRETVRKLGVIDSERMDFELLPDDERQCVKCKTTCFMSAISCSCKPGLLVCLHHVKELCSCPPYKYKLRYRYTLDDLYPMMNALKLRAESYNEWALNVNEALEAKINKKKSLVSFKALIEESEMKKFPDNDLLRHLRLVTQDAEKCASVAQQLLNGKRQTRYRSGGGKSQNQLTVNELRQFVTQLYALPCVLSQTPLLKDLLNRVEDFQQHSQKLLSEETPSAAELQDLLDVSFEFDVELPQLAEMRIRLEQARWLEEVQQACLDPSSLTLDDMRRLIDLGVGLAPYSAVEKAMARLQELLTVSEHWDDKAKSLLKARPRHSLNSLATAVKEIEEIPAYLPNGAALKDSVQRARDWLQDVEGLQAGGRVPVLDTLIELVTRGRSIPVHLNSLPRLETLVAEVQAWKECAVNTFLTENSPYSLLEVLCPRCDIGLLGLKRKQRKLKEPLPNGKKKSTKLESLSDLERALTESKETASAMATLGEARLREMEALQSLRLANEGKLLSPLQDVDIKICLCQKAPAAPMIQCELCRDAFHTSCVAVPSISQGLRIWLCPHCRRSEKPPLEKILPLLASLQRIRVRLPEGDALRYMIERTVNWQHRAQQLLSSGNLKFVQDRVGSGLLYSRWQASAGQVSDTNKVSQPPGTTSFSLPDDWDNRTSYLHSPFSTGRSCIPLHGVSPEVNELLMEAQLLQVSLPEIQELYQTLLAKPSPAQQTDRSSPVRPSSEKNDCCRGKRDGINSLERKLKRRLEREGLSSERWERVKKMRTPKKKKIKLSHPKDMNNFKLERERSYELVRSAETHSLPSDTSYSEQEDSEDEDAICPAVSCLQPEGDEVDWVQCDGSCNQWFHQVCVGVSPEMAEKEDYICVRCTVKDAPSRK
In short: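 KDM5BDeltaAP (200nM final) in 50mM HEPES pH 7.5, 0.01% Tween-20 was preincubated with compound for 10 min at room temperature. A substrate mix of 12.5uM H3K4Me3, 25uM a-ketoglutarate, ascorbate, Fe2+, NAD+ and formaldehyde dehydrogenase was then added. NADH fluorescence (340/450 nm) was read initially and after 30 min.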
With `CS(=N)(=O)CC[C@H](N)C(=O)O` (stereo partly drawn) the “activity, negative = inhibition” value was -5.65%. For `C#CCOC(=O)C1=CCCN(C)C1`, the “activity, negative = inhibition” value was -4.63%. For `COC(=O)[C@@H](N)CCCN=C(N)N[N+](=O)[O-]`, the “activity, negative = inhibition” value was -10.5%. `O=C(Cc1ccc(Cl)c(Cl)c1)N1CCCCC1CN1CCCC1` (stereo not drawn) was tested, and the “activity, negative = inhibition” value was -6.44%. With `NCc1cc(=O)[nH]o1` the “activity, negative = inhibition” value was -2.29%. `CNCCc1c[nH]c2ccc(O)cc12` was tested, and the “activity, negative = inhibition” value was -26%. With `NC(CCP(=O)(O)O)C(=O)O` (stereo not drawn) the “activity, negative = inhibition” value was -6.67%. `Cn1cnc(CCN)c1` was tested, and the “activity, negative = inhibition” value was -6.57%. For `NC(=NCCC[C@H](N)C(=O)O)N[N+](=O)[O-]`, the “activity, negative = inhibition” value was -2.63%. With `C/C=C(/C)C(=O)O[C@H]1C(C)=C2[C@H]([C@@H]1OC(=O)CCCCCCC)[C@@](C)(OC(C)=O)C[C@H](OC(=O)CCC)[C@@]1(O)[C@H]2OC(=O)[C@@]1(C)O` the “activity, negative = inhibition” value was -27.4%. In the case of `C[C@]12CCC3C(CC[C@H]4C[C@H](O)CC[C@]34C)C1CC[C@@H]2C(=O)CO` (stereo partly drawn), the “activity, negative = inhibition” value is reported as -1.14%. `CC[C@@]1(O)C(=O)OCc2c1cc1n(c2=O)Cc2cc3ccccc3nc2-1` was tested, and the “activity, negative = inhibition” value was 565%. With `CCCN(CCC)C1CCc2ccc(O)cc2C1` (stereo not drawn) the “activity, negative = inhibition” value was -5.57%. `NC(N)=NOCCC(N)C(=O)O` (stereo not drawn) was tested, and the “activity, negative = inhibition” value was 2.2%. With `O=C1CCCN1CC#CCN1CCCC1` the “activity, negative = inhibition” value was -15.6%. `CN1C2CCC1CC(OC(=O)c1cc(Cl)cc(Cl)c1)C2` (stereo not drawn) was tested, and the “activity, negative = inhibition” value was -3.11%. For `CCCN(CCC)[C@@H]1CCc2ccc(O)cc2C1`, the “activity, negative = inhibition” value was 3.21%. With `O=C(O)CC[N+](=O)[O-]` the “activity, negative = inhibition” value was -7.22%. In the case of `CCCN1CCC[C@H](c2cccc(O)c2)C1`, the “activity, negative = inhibition” value is reported as -2.97%. For `CC(=O)[C@H]1CCC2C3CC[C@H]4C[C@H](O)CC[C@]4(C)C3CC[C@@]21C` (stereo partly drawn), the “activity, negative = inhibition” value was -2.53%. For `Oc1ccc2c3c1O[C@H]1c4[nH]c5c(c4C[C@@]4(O)[C@@H](C2)N(CC2CC2)CC[C@]314)C[C@@]1(O)[C@H]2Cc3ccc(O)c4c3[C@@]1(CCN2CC1CC1)[C@H]5O4`, the “activity, negative = inhibition” value was -6.32%. In the case of `CC[C@@H](C(N)=O)N1CCCC1=O`, the “activity, negative = inhibition” value is reported as -1.49%. `CC(C)NC(C)Cc1ccc(I)cc1` (stereo not drawn) was tested, and the “activity, negative = inhibition” value was -4.81%. For `c1ccc(CCCN2CCN(CCOC(c3ccccc3)c3ccccc3)CC2)cc1`, the “activity, negative = inhibition” value was -8.57%. For `CC1=NN=C(c2ccc(N)cc2)c2cc3c(cc2C1)OCO3`, the “activity, negative = inhibition” value was -23.8%. For `Cc1c(C(=O)c2cccc3ccccc23)c2cccc3c2n1[C@H](CN1CCOCC1)CO3`, the “activity, negative = inhibition” value was -15.1%. For `CCCN1CCO[C@@H]2c3cc(O)ccc3OC[C@H]21`, the outcome was “inactive”. In the case of `C=CCN1CC[C@]23CCCCC2[C@H]1Cc1ccc(O)cc13` (stereo partly drawn), the “activity, negative = inhibition” value is reported as -18%.
